In assay [1] the test system is XIP peptide (Xip251-270) binding. Briefly: XIP fragment 251-270 binding compounds – biochemical, small-molecule microarray, fluorescence 635/667 nm, 0.1 µg/mL protein, primary screen (AID 1182). Particulars: fluorescent protein binding, 635 nm, higher = more signal, called active from +8 up or from −8 down.
For another assay, the system named is XIP peptide (Xip251-270). Briefly: compounds binding XIP fragment 251-270 – biochemical, small-molecule microarray, fluorescence 635/667 nm, 0.5 µg/mL protein, primary screen (AID 1183). Conditions: fluorescence 635 nm, higher = more signal.
The nature of assay [2]: blood-stage malaria parasite viability loss – strain 3D7, DAPI fluorescence, 100 nL, primary screen (AID 1184).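 Note: parasites grown inside human red blood cells in medium with human serum.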 Particulars: P. falciparum 3D7 growth, 3 d, higher = more signal.
For assay [3], the target named is Homeobox protein Hox-A13 (Mus musculus) (UniProt Q62424). Nature of the assay: disruptors of Hoxa13 oligonucleotide interaction – biochemical, fluorescence polarization, labeled oligonucleotide, primary screen (AID 1185). Particulars: Hoxa13:DNA binding, 15 min, higher = more signal, called active from +8 up or from −8 down. For orientation: Fluorescence polarisation rises when a labelled molecule tumbles more slowly, as on binding a larger partner.

A short description of assay [4]: blockers of DNA damage checkpoint Chk1 activation – imaging, HeLa, hydroxyurea, phospho-Chk1 antibody, percent positive cells, primary screen (AID 1186). Particulars: hydroxyurea-induced phospho-Chk1 immunofluorescence imaging, higher = more signal.
The nature of assay [5]: blockers of DNA damage checkpoint Chk1 activation – imaging, HeLa, hydroxyurea, phospho-Chk1 nuclear intensity, primary screen (AID 1187). Particulars: hydroxyurea-induced phospho-Chk1 immunofluorescence imaging, higher = more signal.

This is an account of results in PubChem BioAssay.

Structures are written as SMILES. Calls of active or inactive are those of the source. Unless noted, the rule behind the calls is not given here.

Sequence of Homeobox protein Hox-A13 (Mus musculus) (Q62424 whole entry, looked up): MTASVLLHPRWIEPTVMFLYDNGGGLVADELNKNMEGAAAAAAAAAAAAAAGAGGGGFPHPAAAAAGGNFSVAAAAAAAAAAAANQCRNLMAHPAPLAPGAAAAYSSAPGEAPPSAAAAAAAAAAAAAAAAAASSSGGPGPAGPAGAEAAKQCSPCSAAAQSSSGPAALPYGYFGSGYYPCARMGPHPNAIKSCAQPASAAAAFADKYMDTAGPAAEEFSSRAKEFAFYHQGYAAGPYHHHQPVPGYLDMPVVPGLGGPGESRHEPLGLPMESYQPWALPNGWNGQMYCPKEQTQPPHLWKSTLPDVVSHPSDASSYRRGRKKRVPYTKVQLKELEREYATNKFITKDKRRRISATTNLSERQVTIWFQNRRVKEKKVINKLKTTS

Take `[N-]=[N+]=NCc1ccccc1C[C@]1(C(N)=O)N=C(c2ccc(OCCCO)cc2)O[C@H]1c1ccccc1`: the composite z-score in assay [1] was 0.594 (inactive); in the assay on XIP peptide (Xip251-270), 0.692. Also, the z-score in assay [2] is -1.42; in assay [3] it was -6.49 (inactive); in assay [4] it was 0.0449 (inactive); in assay [5], 0.43 (inactive).

For `COCCOC(=O)N1C(=O)[C@@]2(c3cc(C#Cc4ccc(OC)cc4)ccc31)[C@H](c1ccccc1OCCO)N1[C@H](c3ccccc3)[C@H](c3ccccc3)OC(=O)[C@H]1[C@@H]2C(=O)N1CCCCCCC1`, the composite z-score is 1.93 (inactive) in assay [1] and 0.319 with XIP peptide (Xip251-270). Also, the z-score in assay [2] was -2.02; in assay [3], 4.73 (inactive); in assay [4] it was -0.434 (inactive); in assay [5], -0.648 (inactive).

As to `OCCCC1=CC(c2ccc(CN3CCCC3)cc2)N(Cc2sc3ccccc3c2Cl)CC1` (configuration not stated), the composite z-score in assay [1] is 0.705 (inactive); in the assay with XIP peptide (Xip251-270), 0.797. In addition, the z-score in assay [2] is -3.1; in assay [3] it was -1.38 (inactive); in assay [4], -0.186 (inactive); in assay [5], -0.276 (inactive).

Take `Cc1ccccc1C(O)C1C=CC2C(=O)N(C)C(=O)C2N1N(c1ccccc1)c1ccccc1` (configuration not stated): the composite z-score in assay [1] is -0.0728 (inactive); with XIP peptide (Xip251-270) it was 0.649. Further, the z-score in assay [2] is 0.548; in assay [3], -1.17 (inactive); in assay [4], -0.274 (inactive); in assay [5], -0.168 (inactive).

Turning to `CCOC(=O)[C@H]1[C@@H]2C(=O)N3CCC[C@H]3[C@H](O[Si](C(C)C)(C(C)C)C(C)C)[C@H]2C=C2CCN(S(=O)(=O)c3ccc(C)cc3)C[C@H]21`, the composite z-score in assay [1] was 0.0514 (inactive); in the assay on XIP peptide (Xip251-270), 0.589. The z-score in assay [2] is -2.23; in assay [3], -4.48 (inactive); in assay [4] it was 0.186 (inactive); in assay [5] it was -0.0427 (inactive).

`CC(C)[Si](C#CCCCC#N)(O[C@H](c1ccccc1)c1cn([C@H](CO)Cc2ccccc2)nn1)C(C)C`: the composite z-score in assay [1] was 0.0339 (inactive); in the assay on XIP peptide (Xip251-270), 0.283. In addition, the z-score in assay [2] was 0.0921; in assay [3] it was -0.999 (inactive); in assay [4], -0.43 (inactive); in assay [5] it was -1.05 (inactive).

In the case of `COCCOC(=O)N1C(=O)[C@@]2(c3cc(C#CC4=CCCCC4)ccc31)[C@H](c1ccccc1OCCO)N1[C@H](c3ccccc3)[C@H](c3ccccc3)OC(=O)[C@H]1[C@@H]2C(=O)Nc1nc2ccccc2s1`, the figures for the composite z-score (in assay [1]; in the assay with XIP peptide (Xip251-270)) were 0.469 (inactive) and 0.484, respectively. For the same compound, the z-score in assay [2] was -1.8; in assay [3], 3.53 (inactive); in assay [4] it was 0.325 (inactive); in assay [5] it was 0.587 (inactive).

`[N-]=[N+]=Nc1ccccc1[C@H]1OC(c2ccc(OCCCO)cc2)=N[C@@]1(Cc1ccccc1)C(=O)N1CCCCC1`: the composite z-score in assay [1] was 0.391 (inactive); in the assay on XIP peptide (Xip251-270), 0.664. The z-score in assay [2] was -1.95; in assay [3], -2.71 (inactive); in assay [4] it was -0.549 (inactive); in assay [5], -0.463 (inactive).

For `COC(=O)[C@@]1(Cc2ccc(OC)cc2)[C@H]2c3cc(C(=O)N(C)C)n(Cc4ccc(Cl)c(C(F)(F)F)c4)c3C[C@H]2CN1C(=O)c1ccccc1`, the composite z-score is -0.0177 (inactive) in assay [1] and 0.267 with XIP peptide (Xip251-270). For the same compound, the z-score is -1.48 in assay [2], -3.47 (inactive) in assay [3], 0.472 (inactive) in assay [4] and 0.127 (inactive) in assay [5].

For the compound `COCCCNC(=O)[C@@]1(Cc2ccccc2CN=[N+]=[N-])N=C(c2ccc(OCCCO)cc2)O[C@H]1c1ccccc1`, the composite z-score in assay [1] is 1.38 (inactive); in the assay on XIP peptide (Xip251-270) it was 0.789. Also, the z-score in assay [2] was -2.37; in assay [3] it was -6.47 (inactive); in assay [4], -0.371 (inactive); in assay [5], -0.349 (inactive).

In the case of `CC1=C([C@H](O)CCc2ccccc2)[C@H](CO)[C@@H]2C(=O)N(C)C(=O)[C@@H]2C1`, the figures for the composite z-score (in assay [1]; with XIP peptide (Xip251-270)) were -0.0688 (inactive) and 0.389, respectively. For the same compound, the z-score in assay [2] was 0.306; in assay [3], -4.05 (inactive); in assay [4], -0.296 (inactive); in assay [5], -0.528 (inactive).

Consider `CC(=O)NCCCC[C@@H]1NC(=O)[C@@H]2C[C@H](C(=O)NCCCC[N+](C)(C)C)[C@H](c3ccc(O)cc3)N2C1=O`, for which the composite z-score was 2.41 (inactive) in assay [1] and 0.842 with XIP peptide (Xip251-270). For the same compound, the z-score in assay [2] was -0.859; in assay [3] it was 0.749 (inactive); in assay [4] it was -0.508 (inactive); in assay [5] it was -0.589 (inactive).

For `O=C1C[C@@](C(=O)NCCN2CCOCC2)(c2ccc([N+](=O)[O-])cc2)[C@@H](c2ccc(CO)cc2I)N1C1CCCCC1`, the composite z-score was -0.026 (inactive) in assay [1] and 0.588 in the assay on XIP peptide (Xip251-270). For the same compound, the z-score in assay [2] was -1.37; in assay [3], -5.37 (inactive); in assay [4], 0.0213 (inactive); in assay [5], 0.245 (inactive).

Consider `CN1C(=O)C2C=CC(C(O)COCc3ccccc3)N(N(c3ccccc3)c3ccccc3)C2C1=O` (configuration not stated), for which the composite z-score in assay [1] was 0.441 (inactive); in the assay on XIP peptide (Xip251-270), 0.74. Further, the z-score is -0.144 in assay [2], -0.885 (inactive) in assay [3], -0.0138 (inactive) in assay [4] and -0.35 (inactive) in assay [5].

For `CC(C)N1C(=O)C[C@@](C(=O)NCCCN(C)C)(c2ccc([N+](=O)[O-])cc2)[C@H]1c1ccc(CO)cc1`, the composite z-score in assay [1] is -0.324 (inactive); in the assay on XIP peptide (Xip251-270) it was 0.51. For the same compound, the z-score in assay [2] is 0.0784; in assay [3], -2.62 (inactive); in assay [4], 0.414 (inactive); in assay [5], 0.273 (inactive).

As for `COc1cc2c(cc1OC)CN(C(=O)[C@@H]1[C@H]3C(=O)O[C@H](c4ccccc4)[C@H](c4ccccc4)N3[C@H](c3ccc(OCCO)cc3)[C@@]13C(=O)Nc1ccc(C#CC4(O)CCCCCC4)cc13)CC2`, the composite z-score was 0.784 (inactive) in assay [1] and 0.684 in the assay on XIP peptide (Xip251-270). Moreover, the z-score in assay [2] is -2.06; in assay [3] it was 3.75 (inactive); in assay [4] it was -0.124 (inactive); in assay [5], 0.041 (inactive).

For the compound `C[C@H]1NC(=O)[C@@]23C(=O)N[C@@H](Cc4ccccc4)C2[C@H](C)[C@@]2(C)O[C@H]2C3/C=C/C/C=C\CNC(=O)[C@H](Cc2ccccc2)NC1=O` (some centres not stated), the composite z-score in assay [1] was 0.0017 (inactive); in the assay on XIP peptide (Xip251-270), 0.424. Moreover, the z-score in assay [2] was -1.4; in assay [3], -7.15 (inactive); in assay [4], 0.116 (inactive); in assay [5] it was 0.368 (inactive).
